Experimental data taken from PubChem BioAssay.
Results filed as inconclusive are left out. Activity calls are given as the source filed them.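 Rule for the calls, unless noted: active = normalized viability below 100% at a tested concentration; inactive = the rest.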

Legend:
[1] = growth inhibition of DIPG glioma cells, dose response, cell-based, SU-DIPG-XVII, MIPE5.0, CellTiter-Glo, qHTS (AID 1347060; cut-off not given, nearly all actives have AC50 up to about 26 µM;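 note: cells exposed to compound for 48 hours before viability readout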); details: SU-DIPG-XVII viability, CellTiter-Glo ATP luminescence
[2] = growth inhibition of DIPG glioma cells, dose response, cell-based, JHH-DIPG-1, MIPE4.0, CellTiter-Glo, qHTS (AID 1347062; cut-off not given, nearly all actives have AC50 up to about 27 µM;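 note: cells exposed to compound for two days before readout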); details: JHH-DIPG-1 viability, CellTiter-Glo ATP luminescence
[3] = growth inhibition of DIPG glioma cells, dose response, cell-based, SU-DIPG-XIII, MIPE5.0, CellTiter-Glo, qHTS (AID 1347064; cut-off not given, nearly all actives have AC50 up to about 23 µM;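 note: cells exposed to compound for 48 hours before the viability read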); details: SU-DIPG-XIII viability, CellTiter-Glo ATP luminescence
[4] = viability loss in pontine glioma line – cell-based, SU-DIPG-XXV, MIPE5.0, CellTiter-Glo, qHTS, dose response (AID 1347065; cut-off not given, nearly all actives have AC50 up to about 26 µM;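 note: cells exposed to compound for 48 hours before ATP readout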); details: CellTiter-Glo ATP luminescence
[5] = SU-DIPG-VI glioma cell viability, MIPE4.0 library, CellTiter-Glo luminescence, qHTS (AID 1347066; cut-off not given, nearly all actives have AC50 up to about 30 µM;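 note: cells exposed to compound for 48 hours before readout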); details: CellTiter-Glo ATP luminescence
[6] = JHH-DIPG-1 glioma cell viability, MIPE5.0 library, CellTiter-Glo luminescence, qHTS (AID 1347067; cut-off not given, nearly all actives have AC50 up to about 26 µM;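 note: cells exposed to compound for 48 hours before readout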); details: JHH-DIPG-1 glioma viability, CellTiter-Glo ATP luminescence
[7] = SU-DIPG-XXV glioma cell viability, MIPE5.0 library, qHTS (AID 1347068; cut-off not given, nearly all actives have IC50 up to about 30 µM;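 note: cells exposed to compound for 48 hours before viability readout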)
[8] = sensitizers of A549 cells to miR-34 induction, primary screen, imaging, A549 dox-inducible miR-34, nuclei and caspase counts (AID 1347080;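 active = compounds whose cell count with miR-34 switched on is under 0.7 times the count with it off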); details: A549 miR-34 inducible, Hoechst nuclei count, 48 h
[9] = modifiers of HSF1 nuclear foci, imaging, Selleck Cancer Library (AID 1347162; in the data active = plate-normalised HSF1 focus index below about 0.46); details: human cells, at 10 µM; SSMD: measured here: HSF1 foci SSMD mean; cell count: measured here: cell number; plate-normalised HSF1 focus index: stronger effect = lower value
[10] = survival rescue of mitochondrial mutant cells in low glucose, primary screen, MELAS cybrids, Rieske KO mouse fibroblasts, CellTiter-Glo (AID 1508586;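 active = mean z-score across replicates of 1.96 or higher in either the MELAS or the Rieske mutant cell line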;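 note: z relative to plate mean and SD of compound and empty wells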)
[11] = ovarian cancer cell viability with rucaparib, profiling panel, oncology-focused library, rucaparib conditional (AID 1508598); details: patient-derived ovarian cancer cells, CellTiter-Glo viability, 144 h, stronger effect = lower value

Nc1ccccc1NC(=O)c1ccc(CNc2nccc(-c3cccnc3)n2)cc1
AC50 [1]: 2630 nM (active) | AC50 [2]: 1480 nM (active) | AC50 [3]: 1480 nM (active) | AC50 [4]: 590 nM (active) | AC50 [5]: 1180 nM (active) | AC50 [6]: 1180 nM (active) | IC50 [7]: 2630 nM (active) | fold change ([8]; stronger effect = lower value, cell number ratio, induced over uninduced): 1.16 (inactive) | fold change ([8]; measured here: relative caspase fold change +Dox/-Dox): 0.733 | cell count ([8]; measured here: total cells with miR-34 induction, stronger effect = lower value): 1740 | cell count ([8]; measured here: total cells without miR-34 induction): 1500 | SSMD [9]: 2.12 | cell count [9]: 7260 | plate-normalised HSF1 focus index [9]: 1.13 (inactive) | z-score ([10]; MELAS cybrid survival, CellTiter-Glo 48 h, stronger effect = higher value): -0.546 (inactive) | z-score ([10]; Rieske KO mouse fibroblast survival, CellTiter-Glo 72 h): -2.11 | viability ([11]; at 0.000305 µM, OCI-C5x cells, with rucaparib 10 µM, 100% = cells with rucaparib alone): 107% (inactive) | viability ([11]; at 0.000305 µM, OCI-C5x cells, without rucaparib): 111% (inactive) | viability ([11]; at 0.000305 µM, OCI-P5x cells, with rucaparib 20 µM, 100% = cells with rucaparib alone): 122% (inactive) | viability ([11]; at 0.000305 µM, OCI-P5x cells, without rucaparib): 119% (inactive) | viability ([11]; at 0.00122 µM, OCI-C5x cells, with rucaparib 10 µM, 100% = cells with rucaparib alone): 112% (inactive) | viability ([11]; at 0.00122 µM, OCI-C5x cells, without rucaparib): 110% (inactive) | viability ([11]; at 0.00122 µM, OCI-P5x cells, with rucaparib 20 µM, 100% = cells with rucaparib alone): 110% (inactive) | viability ([11]; at 0.00122 µM, OCI-P5x cells, without rucaparib): 116% (inactive) | viability ([11]; at 0.00488 µM, OCI-C5x cells, with rucaparib 10 µM, 100% = cells with rucaparib alone): 118% (inactive) | viability ([11]; at 0.00488 µM, OCI-C5x cells, without rucaparib): 115% (inactive) | viability ([11]; at 0.00488 µM, OCI-P5x cells, with rucaparib 20 µM, 100% = cells with rucaparib alone): 107% (inactive) | viability ([11]; at 0.00488 µM, OCI-P5x cells, without rucaparib): 108% (inactive) | viability ([11]; at 0.0195 µM, OCI-C5x cells, with rucaparib 10 µM, 100% = cells with rucaparib alone): 119% (inactive) | viability ([11]; at 0.0195 µM, OCI-C5x cells, without rucaparib): 117% (inactive) | viability ([11]; at 0.0195 µM, OCI-P5x cells, with rucaparib 20 µM, 100% = cells with rucaparib alone): 101% (inactive) | viability ([11]; at 0.0195 µM, OCI-P5x cells, without rucaparib): 96.7% (active) | viability ([11]; at 0.0781 µM, OCI-C5x cells, with rucaparib 10 µM, 100% = cells with rucaparib alone): 110% (inactive) | viability ([11]; at 0.0781 µM, OCI-C5x cells, without rucaparib): 101% (inactive) | viability ([11]; at 0.0781 µM, OCI-P5x cells, with rucaparib 20 µM, 100% = cells with rucaparib alone): 103% (inactive) | viability ([11]; at 0.0781 µM, OCI-P5x cells, without rucaparib): 94.4% (active) | viability ([11]; at 0.313 µM, OCI-C5x cells, with rucaparib 10 µM, 100% = cells with rucaparib alone): 67.3% (active) | viability ([11]; at 0.313 µM, OCI-C5x cells, without rucaparib): 71.1% (active) | viability ([11]; at 0.313 µM, OCI-P5x cells, with rucaparib 20 µM, 100% = cells with rucaparib alone): 72% (active) | viability ([11]; at 0.313 µM, OCI-P5x cells, without rucaparib): 77.1% (active) | viability ([11]; at 1.25 µM, OCI-C5x cells, with rucaparib 10 µM, 100% = cells with rucaparib alone): 6.09% (active) | viability ([11]; at 1.25 µM, OCI-C5x cells, without rucaparib): 5.69% (active) | viability ([11]; at 1.25 µM, OCI-P5x cells, with rucaparib 20 µM, 100% = cells with rucaparib alone): 15.2% (active) | viability ([11]; at 1.25 µM, OCI-P5x cells, without rucaparib): 19.7% (active) | viability ([11]; at 5 µM, OCI-C5x cells, with rucaparib 10 µM, 100% = cells with rucaparib alone): 5.71% (active) | viability ([11]; at 5 µM, OCI-C5x cells, without rucaparib): 5.7% (active) | viability ([11]; at 5 µM, OCI-P5x cells, with rucaparib 20 µM, 100% = cells with rucaparib alone): 9.81% (active)
